Screening results deposited in PubChem by National Center for Advancing Translational Sciences (NCATS).
Hits are enriched below; roughly 6% of the tested compounds scored in any of these assays.
PLK1 PBD inh: qHTS for Inhibitors of PLK1-PDB (polo-like kinase 1 - polo-box domain): Primary Screen; Serine/threonine-protein kinase PLK1 (Homo sapiens), P53350; Plk1 PBD binding of FITC phosphopeptide, fluorescence polarization; Potency, µM, for inactives: max response, negative = inhibition, usual class: inhibitors; 2.8% of 360,000 active; AID 720504, 2013; also: series mostly up to about 57 µM; nearly all actives have a fitted effect of over 65% in size
Target sequence (P53350 whole entry, looked up, the tested form may be a part): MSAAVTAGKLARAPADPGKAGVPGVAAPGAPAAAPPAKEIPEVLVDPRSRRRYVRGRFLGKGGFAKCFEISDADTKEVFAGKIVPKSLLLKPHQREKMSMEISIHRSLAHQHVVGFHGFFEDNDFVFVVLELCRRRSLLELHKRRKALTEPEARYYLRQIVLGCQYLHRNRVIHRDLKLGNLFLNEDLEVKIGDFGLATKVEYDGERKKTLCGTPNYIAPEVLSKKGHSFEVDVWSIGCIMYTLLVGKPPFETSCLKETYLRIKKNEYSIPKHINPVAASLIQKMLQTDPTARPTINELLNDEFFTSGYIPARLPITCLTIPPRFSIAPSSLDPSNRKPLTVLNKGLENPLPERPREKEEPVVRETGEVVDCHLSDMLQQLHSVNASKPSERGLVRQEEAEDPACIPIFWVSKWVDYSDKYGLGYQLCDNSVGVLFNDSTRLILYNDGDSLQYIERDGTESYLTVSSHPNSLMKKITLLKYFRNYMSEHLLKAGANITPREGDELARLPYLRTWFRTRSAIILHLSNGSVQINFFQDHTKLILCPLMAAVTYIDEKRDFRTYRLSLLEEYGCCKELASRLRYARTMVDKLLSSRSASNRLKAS
Tau fluor counter: Counterscreen qHTS for Inhibitors of Tau Fibril Formation, Fluorescence Polarization; tau K18 P301L Alexa594 fluorescence, heparin fibrillization; Potency, µM (series often up to 57.7 µM), inactives show at the highest dose activity change, negative = decrease; 0.93% of 280,000 active; AID 1463, 2008; also: nearly all actives have a fitted effect of over 55% in size
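Human tau K18 P301L (15 uM unlabeled, 0.24 uM Alexa 594-labeled) in 100 mM sodium acetate pH 7 with 20 uM heparin, 6 hr at 37 C. ThT 30 uM added, 1 hr ambient; Alexa 594 FP and total fluorescence read at 555/632 nm.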
Tau fibril FP: qHTS for Inhibitors of Tau Fibril Formation, Fluorescence Polarization. 0.39% of 280,000 active. AID 1468, 2008. Potency, µM (top dose mostly 57.7 µM), for inactives: at the top dose activity, negative = inhibition, actives largely listed as inhibitors. K18 P301L tau heparin fibrillization, Alexa594 FP, 6 h; also: nearly all actives have a fitted effect of over 55% in size
Target sequence (P10636 561-689 P618L limits assumed): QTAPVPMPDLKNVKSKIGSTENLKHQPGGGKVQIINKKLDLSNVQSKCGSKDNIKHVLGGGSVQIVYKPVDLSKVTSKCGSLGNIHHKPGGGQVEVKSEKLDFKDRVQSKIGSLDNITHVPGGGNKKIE
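Quantitative HTS format: compounds meet 15 uM recombinant K18 P301L tau and Alexa 594-tau tracer in 100 mM sodium acetate pH 7; 20 uM heparin triggers fibrillization at 37 C over 6 hr; FP gives the signal.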
VDR inhibitor: Inhibitors of the vitamin D receptor (VDR): qHTS; Potency, µM, for the others: max response, negative = inhibition, most hits filed as inhibitors; AID 504847, 2011; Vitamin D3 receptor (Homo sapiens), P11473; 0.93% of 400,000 active; VDR-SRC2-3 peptide fluorescence polarization, 2 h
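Compounds are added to VDR with labelled SRC2-3 coactivator peptide and held 2 h at room temperature. Inhibition of the VDR–peptide interaction is then read as a change in fluorescence polarization.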
Tau fibril ThT: qHTS for Inhibitors of Tau Fibril Formation, Thioflavin T Binding | Microtubule-associated protein tau (Homo sapiens), P10636 | AID 1460, 2008 | recombinant tau K18 P301L (four-repeat tau fragment), heparin-induced fibrillization, ThT fluorescence | 2.1% of 270,000 active | Potency, µM (titrated, usually from 57.4 µM), inactives show at the top dose activity, negative = inhibition, actives largely listed as inhibitors; also: nearly all actives have a fitted effect of over 55% in size
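Heparin-induced (20 uM) aggregation of recombinant human K18 P301L tau, 15 uM unlabeled with 0.24 uM labeled, pH 7 acetate buffer, 6 hr at 37 C with compound. Fibrils quantified by 30 uM ThT fluorescence after 1 hr ambient incubation.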
Sfp PPTase inh: qHTS Assay for Inhibitors of Bacillus subtilis Sfp phosphopantetheinyl transferase (PPTase); 4'-phosphopantetheinyl transferase ffp (Bacillus subtilis), Q9F4F7; Biochemical Sfp PPTase activity, qHTS; Potency, µM, for inactives: largest response in the series, negative = inhibition, most hits filed as inhibitors; 3.5% of 310,000 active; AID 1490, 2009;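 also: the enzyme is Sfp with the accession as filed and its product quenches rhodamine fluorescence; 0% = enzyme reaction without inhibitor and -100% = no enzyme wells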
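Compounds were incubated with enzyme (final 15 nM) for 15 min at room temperature before substrate addition started the reaction. Fluorescence at 525 nm excitation, 598 nm emission was recorded immediately and after 30 minutes.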
Starred values were filed as active, the others as inactive; ! = not active in a repeat; [ ] = another dose, or the depositor's remark. Calls follow the shape of the dose curve; as a rule, active = well fitted curve in the direction sought with a large enough effect; inconclusive = small, poorly fitted or top-dose-only effect, or another doubt; inactive = no such curve, though single readings can be large; an effect the other way counts as inactive or inconclusive. Unless noted, % is scaled to controls: 0 for no effect and ±100 for the full control effect; potency is read from the fitted curve at half-maximal effect.

How did COc1ccccc1NS(=O)(=O)c1cc(NC(=O)CCNC(C)=O)ccc1N1CCCCC1 do in these assays?
PLK1 PBD inh: -22%; VDR inhibitor: -8%

Results for O=C(c1ccc2c(c1)N(Cc1cccc(Cl)c1)C(=O)c1ccccc1S2(=O)=O)N1CCC(Cc2ccccc2)CC1 ?
Tau fluor counter: -11%; Tau fibril FP: -13%; VDR inhibitor: -1%; Tau fibril ThT: -12%

What do the screens show for `COc1cc2nc(C3CCC3)nc(N3CCN(c4ccccc4OC)CC3)c2cc1OC`?
PLK1 PBD inh: -1%; Tau fluor counter: -23%; Tau fibril FP: 0%; VDR inhibitor: -7%; Tau fibril ThT: inconclusive; Sfp PPTase inh: -23%

Results for CCOc1cc(/C=C2\COc3ccccc3C2=O)ccc1OCC(=O)N(C)C ?
PLK1 PBD inh: -10%; VDR inhibitor: 50µM*; Sfp PPTase inh: -21%

Results for N#Cc1c(N2CCN(C(=O)c3ccco3)CC2)nc(-c2ccccc2)c2c1CCCC2 ?
PLK1 PBD inh: -15%; Tau fluor counter: 2%; Tau fibril FP: 4%; VDR inhibitor: -9%; Tau fibril ThT: -16%; Sfp PPTase inh: 45µM*

What do the screens show for `O=C(O)C1Nc2c(cccc2C(F)(F)F)C2C=CCC12` (centres undefined)?
Sfp PPTase inh: 50µM*

Results for COc1ccccc1OCC(=O)NNc1c2ccccc2nc2ccccc12 ?
PLK1 PBD inh: 1%; Tau fluor counter: 16µM*[quencher]; Tau fibril FP: inconclusive; VDR inhibitor: -10%; Tau fibril ThT: 18µM*; Sfp PPTase inh: 5%

How did Cc1ccc(C(=O)Oc2ccc(/C=C3\C(=N)N4N=C(N5CCOCC5)SC4=NC3=O)cc2)cc1 do in these assays?
PLK1 PBD inh: 27µM*; VDR inhibitor: -27%; Sfp PPTase inh: -23%

What do the screens show for `N#Cc1ccc(N2C(=O)[C@@H]3C(C(=O)c4cnccn4)=NN[C@@H]3C2=O)cc1`?
PLK1 PBD inh: -9%; Tau fluor counter: -16%; Tau fibril FP: -5%; VDR inhibitor: 24%; Tau fibril ThT: inconclusive; Sfp PPTase inh: 18µM*

How did Cc1nc(C#N)c(N/N=C/c2c(F)cccc2Cl)o1 do in these assays?
PLK1 PBD inh: -10%; Tau fluor counter: -7%; Tau fibril FP: 4%; VDR inhibitor: 79µM*; Tau fibril ThT: inconclusive; Sfp PPTase inh: 3%

Results for COc1ccc2nc3cccc(OC)c3nc2c1 ?
PLK1 PBD inh: inconclusive; Tau fluor counter: -26%; Tau fibril FP: inconclusive; VDR inhibitor: -18%; Tau fibril ThT: 16µM*; Sfp PPTase inh: -85%

Results for CCOC(=O)C1CCN(C(=O)Cn2nc(CC)n3cccc3c2=O)CC1 ?
PLK1 PBD inh: 27µM*; VDR inhibitor: inconclusive; Sfp PPTase inh: 19%

What do the screens show for `CCc1ccc(-c2nnn(CCC#N)n2)cc1`?
PLK1 PBD inh: -8%; Tau fluor counter: -7%; Tau fibril FP: -2%; VDR inhibitor: -3%; Tau fibril ThT: -9%; Sfp PPTase inh: 19%

How did CC(CNC(=O)CCc1cn(Cc2ccccc2Cl)c2ccccc12)c1ccccc1 (centres undefined) do in these assays?
Tau fluor counter: -22%; Tau fibril FP: -3%; VDR inhibitor: 8%; Tau fibril ThT: -19%

Results for Cc1nnnn1/C(=C\c1ccccc1)C(=O)OCC(=O)Nc1cccc(S(=O)(=O)N(C)C)c1 ?
PLK1 PBD inh: -22%; VDR inhibitor: 45µM*

Results for O=C(NNc1nc2ccccc2s1)C1CC1 ?
PLK1 PBD inh: -6%; Tau fluor counter: -1%; Tau fibril FP: 0%; VDR inhibitor: -2%; Tau fibril ThT: -5%; Sfp PPTase inh: 45µM*

What do the screens show for `COC(=O)c1cccc(NC(=O)CN2CCN(Cc3ccccc3)CC2)c1`?
PLK1 PBD inh: -4%; Tau fluor counter: -4%; Tau fibril FP: 8%; VDR inhibitor: 3%; Tau fibril ThT: -5%; Sfp PPTase inh: 17%

What do the screens show for `Cn1nc(-c2ccncc2)nc2c(=O)n(C)c(=O)nc1-2`?
VDR inhibitor: -8%

How did CC(C)COP(=O)(c1ccc(N(C)C)cc1)C(O)c1ccccn1 (centres undefined) do in these assays?
PLK1 PBD inh: -2%; Tau fluor counter: -1%; Tau fibril FP: 2%; VDR inhibitor: 6%; Tau fibril ThT: -13%; Sfp PPTase inh: 79µM*

How did CCOC(=O)N1CCN(C(=O)/C=C/c2cccc([N+](=O)[O-])c2)CC1 do in these assays?
PLK1 PBD inh: 30µM*; Tau fluor counter: 6%; Tau fibril FP: 8%; VDR inhibitor: 0%; Tau fibril ThT: -2%; Sfp PPTase inh: 20%

What do the screens show for `COc1ccc(S(=O)(=O)N2CCCC2CNC(=O)C(=O)NCc2ccccn2)cc1` (centres undefined)?
PLK1 PBD inh: -9%; VDR inhibitor: -1%

How did COC(=O)[C@]12CCCCC=C1N(Cc1cccc3ccccc13)C(=O)[C@H](CC(=O)N1CCSCC1)C2 do in these assays?
PLK1 PBD inh: -18%

How did O=C(/C=C/c1ccc(O)c(O)c1)OC1C(O)CC(OC(=O)/C=C/c2ccc(O)c(O)c2)(C(=O)O)CC1O (centres undefined) do in these assays?
PLK1 PBD inh: 1%; Tau fluor counter: -13%; Tau fibril FP: 0%; VDR inhibitor: -16%; Tau fibril ThT: -17%; Sfp PPTase inh: 45µM*

Results for O=C(NC(=S)Nc1ccccc1Cl)c1csnn1 ?
PLK1 PBD inh: -13%; Tau fluor counter: -12%; Tau fibril FP: inconclusive; VDR inhibitor: inconclusive; Tau fibril ThT: 16µM*; Sfp PPTase inh: 50µM*

What do the screens show for `COCC(=O)N(Cc1cc2ccc(C)cc2[nH]c1=O)c1ccccc1C`?
PLK1 PBD inh: -9%; VDR inhibitor: 6%; Sfp PPTase inh: 29%

How did Cc1ccc(N2C(=O)/C(=C/c3ccco3)SC2=S)cc1 do in these assays?
PLK1 PBD inh: -9%; Tau fluor counter: -26%; Tau fibril FP: -13%; VDR inhibitor: -6%; Tau fibril ThT: inconclusive; Sfp PPTase inh: inconclusive
